Assay results taken from PubChem BioAssay AID488940 (National Center for Advancing Translational Sciences (NCATS), 2010).
Active and inactive are the calls of the source. Calls come from the whole dose curve.

What follows are compounds tested against DNA repair nuclease/redox regulator APEX1 (Homo sapiens) (UniProt P27695) (assay: Radiotracer Incision Assay (RIA) for Inhibitors of Human Apurinic/apyrimidinic Endonuclease 1 (APE1)). Settings: Recombinant APE1, radiolabeled AP-DNA incision, gel.
Description: The apurinic/apyrimidinic endonuclease APE1 is the primary mammalian enzyme responsible for the removal of abasic (or AP) sites in DNA and functions centrally in the base excision DNA repair (BER) pathway. […] Thus, targeting APE1 could improve the efficacy of current treatment paradigms by promoting selective sensitization or protection of diseased and normal cells, respectively. This secondary Radiotracer Incision Assay was implemented to validated hits from the primary screen (AID 2517).
Recombinant wild type APE1 protein was purified as previously described (Erzberger et al., NAR, 1998). Fifty pg of APE1 (~140 pM) was incubated without (positive control containing 1% DMSO) or with 100 microM of the indicated inhibitor at room temperature in RIA buffer (50 mM Tris pH 7.5, 25 mM NaCl, 1mM MgCl2, 1 mM DTT, 0.01% Tween -20) for 15 min. One-half pmol of 32P 5'-radiolabeled AP-DNA substrate (18 mer) was added to a 10 microL final volume (see Wilson et al., JBC, 1995), and the reactions were incubated at 37 °C for 5 min and stopped by adding stop buffer (0.05% Bromophenol blue/ Xylene cyanol dissolved in 95% formamide, 20 mM EDTA) and heating at 950C for 10 min. Intact substrate was separated from incised product on a 15% polyacrylamide denaturing gel in tris boric acid EDTA buffer. Following electrophoresis, the gel was subjected to standard phosphoimager analysis using the ImageQuant 5.2 software, and the percent incision activity (amount of substrate converted to product) was calculated.

DNA repair nuclease/redox regulator APEX1 (Homo sapiens), sequence (P27695 whole entry, looked up): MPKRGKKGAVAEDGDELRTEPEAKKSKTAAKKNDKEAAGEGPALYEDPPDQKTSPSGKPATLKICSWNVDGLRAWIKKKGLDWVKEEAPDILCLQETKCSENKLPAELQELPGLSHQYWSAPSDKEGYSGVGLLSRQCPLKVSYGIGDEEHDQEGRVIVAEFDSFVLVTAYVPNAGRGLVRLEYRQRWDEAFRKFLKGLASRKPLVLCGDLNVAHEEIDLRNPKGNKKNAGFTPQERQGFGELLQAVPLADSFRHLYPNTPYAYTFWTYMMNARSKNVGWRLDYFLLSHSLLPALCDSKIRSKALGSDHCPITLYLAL

| SMILES | Potency |
| --- | --- |
| CC(=O)Nc1sc2c(c1-c1nc3ccccc3s1)CCCN(C(C)C)C2 | 14 µM (active) |
| CC(=O)Nc1sc2c(c1-c1nc3ccccc3o1)CCN(C(C)C)C2 | 13 µM (active) |
| O=C(Nc1sc2c(c1-c1nc3ccccc3s1)CCNC2)C(F)F | 4 µM (active) |
| CC(=O)Nc1sc2c(c1-c1nc3ccccc3s1)CN(C(C)C)C2 | 4 µM (active) |
| CC(=O)Nc1sc2c(c1-c1nc3ccccc3s1)CCNC2 | 5 µM (active) |
| CC(=O)Nc1sc2c(c1-c1nc(-c3ccccc3)cs1)CCN(C(C)C)C2 | 3 µM (active) |
| CC(=O)Nc1sc2c(c1-c1nc3ccccc3s1)CCN(C(C)=O)C2 | 5 µM (active) |
| CC(=O)Nc1sc2c(c1-c1nc3ccccc3s1)CCCNC2 | 7 µM (active) |
| CC(=O)Nc1sc2c(c1-c1nc3ccccc3s1)CCN(C(C)C)C2 | 19 µM (active) |
| CC(=O)Nc1sc2c(c1-c1nc3ccccc3s1)CCN(C(C)C)CC2 | 13 µM (active) |
| CC(=O)Nc1sc2c(c1-c1nc3ccccc3s1)CCS(=O)(=O)C2 | 77 µM (active) |
| CC(=O)Nc1sc2c(c1-c1nc3ccccc3s1)CCN(C)C2 | 5 µM (active) |
